GLP1R ag = GLP-1 receptor (human) agonism | 380,000 compounds, 0.007% hits | HEK293 GLP-1R CRE-luciferase, luminescence, 4-6 h; cells express a hypersensitive GLP-1R form | Potency, µM (top dose mostly 45.6 µM), for inactives: at the top dose activation, hits mostly activators | P43220; also: % of control where 0% means no effect
Target sequence (P43220 whole entry, looked up): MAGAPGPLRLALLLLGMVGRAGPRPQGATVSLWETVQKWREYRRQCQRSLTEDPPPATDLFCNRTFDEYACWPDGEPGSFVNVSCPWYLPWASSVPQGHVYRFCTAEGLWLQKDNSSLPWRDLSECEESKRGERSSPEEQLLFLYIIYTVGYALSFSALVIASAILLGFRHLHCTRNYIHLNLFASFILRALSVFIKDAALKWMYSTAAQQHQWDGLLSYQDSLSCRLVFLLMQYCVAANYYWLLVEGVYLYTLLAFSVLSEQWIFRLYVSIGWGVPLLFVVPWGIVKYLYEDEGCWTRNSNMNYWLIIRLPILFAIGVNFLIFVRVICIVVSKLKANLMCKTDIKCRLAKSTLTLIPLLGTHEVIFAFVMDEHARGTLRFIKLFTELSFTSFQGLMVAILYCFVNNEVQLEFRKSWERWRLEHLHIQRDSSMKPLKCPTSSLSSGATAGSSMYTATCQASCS
S2 tox = reduces viability in counter-screen for ATXN expression inhibitors; S2 cells (HEK-293 line with an ATXN2-luciferase reporter) viability, CellTiter-Fluor protease fluorescence, 24 h; AID 651635; 400,000 compounds, 0.49% hits; Potency, µM (series often up to 56.7 µM), actives largely listed as cytotoxic; also: nearly all actives have a fitted effect of over 40% in size
GLP1R inv ag = GLP-1 receptor (human) inverse agonism | P43220 | HEK293 GLP-1R CRE-luciferase, luminescence, 24 h; GLP-1R form is constitutively active | Potency, µM (highest dose often 38.3 µM), inactives show top-dose activity change, negative = inhibition, actives largely listed as inhibitors | 410,000 compounds, 1.6% hits | AID 624417; also: % is scaled to controls: 0 for no effect and ±100 for the full control effect; nearly all actives have a fitted effect of over 55% in size
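Assay principle: reduced luminescence from a cAMP-responsive reporter in HEK293 cells co-expressing a constitutively active GLP-1R. Conditions: 24 hr compound incubation, 37 deg C, 5% CO2.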
ATXN2 expr inh = inhibitors of ATXN2 expression; HEK-293 ATXN2-luciferase reporter, luminescence, 24 h; Potency, µM (highest dose often 57 µM), for the others: top-dose activity change, negative = inhibition, most hits filed as inhibitors; 360,000 compounds, 0.72% hits; AID 1745845; also: % is scaled to controls: 0 for no effect and ±100 for the full control effect; nearly all actives have a fitted effect of over 55% in size
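ATXN2-luciferase reporter cells (luciferase flanked by upstream and downstream ATXN2 gene portions) were treated 24 h at 37 °C with compounds at up to 57 uM. SteadyGlo luminescence gave expression; GF-AFC fluorescence gave viability.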
TGFb inhibitor = TGF-b pathway inhibition | AID 588855 | 410,000 compounds, 1.2% hits | HepG2 CAGA-GFP TGF-b/SMAD3 reporter, GFP fluorescence, 18 h; TGF-beta stimulated, 500 pg/mL final | Potency, µM (highest dose often 46.1 µM), for inactives: top-dose activity, negative = inhibition, most hits filed as inhibitors; also: % is scaled to controls: 0 for no effect and ±100 for the full control effect; nearly all actives have a fitted effect of over 65% in size
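Cell-based qHTS in HEPG2 carrying a CAGA-GFP Smad reporter; compounds added before 500 pg/mL final TGF-beta, 18 h incubation at 37 degrees C, GFP fluorescence quantified per cell by imaging cytometry.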
HepG2 tox-1 = HepG2 cytotoxicity, counter-screen for TGF-b inhibitors | HepG2 CAGA-GFP viability, ATP luminescence, 18 h | Potency, µM (doses to about 46.1 µM), for inactives: top-dose activity change, negative = cytotoxicity, most hits filed as cytotoxic | 410,000 compounds, 0.76% hits | AID 588856
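CellTiter-Glo luminescence gave cytotoxicity after 18 hours at 37 degrees C. The cells were HepG2 CAGA-GFP in 1% FBS DMEM, stimulated with 500 pg/mL TGF-beta after compound addition. %Activity was normalised to no-cell wells (complete cell-killing) and DMSO (no toxicity), and curves were fitted and classified.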
TGFb confirm = confirmation of TGF-b signaling inhibitors in HepG2 reporter cells. shares compounds with TGFb inhibitor. HepG2 CAGA-GFP TGF-b reporter, GFP fluorescence, 18 h; cells stimulated with TGF-beta, 500 pg/mL. Potency, µM (titrated, usually from 46.1 µM), for the others: top-dose activity, negative = inhibition, usual class: inhibitors. 1,600 compounds, 63% hits; also: % is scaled to controls: 0 for no effect and ±100 for the full control effect; nearly all actives have a fitted effect of over 65% in size
HepG2 tox-2 = HepG2 cytotoxicity, TGF-b inhibitor counterscreen. shares compounds with TGFb inhibitor. HepG2 CAGA-GFP viability, ATP luminescence, 18 h; cells stimulated with TGF-beta, 500 pg/mL. Potency, µM (titrated, usually from 46.1 µM), for inactives: at the top dose activity, negative = cytotoxicity, usual class: inhibitors. 1,600 compounds, 27% hits; also: % is scaled to controls: 0 for no effect and ±100 for the full control effect; nearly all actives have a fitted effect of over 70% in size
TGFb CCL64 inh = TGF-b inhibition, CCL64 orthogonal assay | shares compounds with TGFb inhibitor | CCL64 CAGA-GFP reporter, TGF-b stimulated, GFP fluorescence, 18 h | Potency, µM (doses to about 46.1 µM), without a hit: at the top dose activity, negative = inhibition, usual class: inhibitors | AID 720536 | 1,600 compounds, 41% hits; also: nearly all actives have a fitted effect of over 65% in size
TGFb COP inh = TGF-b inhibition validated with COP promoter; shares compounds with TGFb inhibitor; HepG2 COP-GFP TGF-b reporter, GFP fluorescence, 18 h; cells stimulated by added recombinant TGF-beta; Potency, µM (top dose mostly 46.1 µM), inactives show at the highest dose activity, negative = inhibition, hits mostly inhibitors; 1,600 compounds, 3% hits; AID 720537; also: nearly all actives have a fitted effect of over 70% in size
The depositor's hits bear a star; i = inactive; ? = inconclusive; . = no result given; ! = not confirmed by another sample. Shown are actives, neighbours in structure and some others; about 3.7% of the full set was active somewhere. Calls follow the shape of the dose curve; as a rule, active = well fitted curve in the direction sought with a large enough effect; inconclusive = small, poorly fitted or top-dose-only effect, or another doubt; inactive = no such curve, though single readings can be large; an effect the other way counts as inactive or inconclusive. Potency is read from the fitted curve at half-maximal effect.

SMILES | GLP1R ag | S2 tox | GLP1R inv ag | ATXN2 expr inh | TGFb inhibitor | HepG2 tox-1 | TGFb confirm | HepG2 tox-2 | TGFb CCL64 inh | TGFb COP inh
COc1cc2c(cc1OC)C(C)N(C(=O)c1cc(C)on1)CC2 (stereo not drawn) | 31% | ? | ? | 0% | 11µM* | 4% | 7.3µM* | 1% | ? | ?
COc1ccc(NC(=O)/C=C/c2ccc(S(=O)(=O)N3CCOCC3)cc2)cc1 | 0% | i | 4% | 8% | 0% | -13% | . | . | . | .
O=C(Nc1nnc(SCc2ccc(F)cc2)s1)c1ccccn1 | ? | ? | ? | ? | 1.6µM* | -32% | ? | ? | 18µM* | 55%
O=C(Cn1cc(S(=O)(=O)Cc2ccc(F)cc2)c2ccccc21)NCc1ccccc1Cl | . | . | -15% | . | 0% | -30% | . | . | . | .
Cc1cccc(N2CCN(C(=O)CCCSc3nc4ccccc4[nH]3)CC2)c1C | 1% | i | -29% | -22% | ? | -34% | ? | ? | 13µM* | 41%
Clc1cccc(Nc2nc(-c3ccncc3)nc3ccccc23)c1 | 2% | ? | -32% | ? | 2% | -41% | ? | ? | ? | 9%
COc1ccccc1N1CCN(C(=O)c2cc3c(=O)oc4ccccc4c3s2)CC1 | -1% | i | -15% | -7% | -18% | 1% | . | . | . | .
O=C(NCc1ccccc1)c1nc(S(=O)(=O)Cc2ccccc2)ncc1Cl | -11% | ? | ? | . | 6.3µM* | 8.9µM*! | 4.6µM* | 5.2µM* | 2.3µM* | 29µM*
CC(=O)NNC(=O)c1[nH]c2ccc(Cl)cc2c1-c1ccccc1 | 1% | i | ? | . | ? | -47% | . | . | . | .
Cc1cc(O)c(C(c2ccc(F)cc2)N2CCCCC2)c(=O)n1Cc1ccco1 (stereo not drawn) | . | . | -20% | . | 3% | -3% | . | . | . | .
COC(=O)c1sc(NC(=O)c2cc(-c3ccccc3)nc3ccccc23)c(C#N)c1C | -54% | ? | ? | ? | 5µM* | -46% | 4.6µM* | ? | 3.3µM* | 45%
CO/N=C(/C(=O)N[C@@H]1C(=O)N2C(C(=O)OC(C)OC(C)=O)=C(COC(N)=O)CS[C@H]12)c1ccco1 (stereo partly drawn) | 6% | . | . | . | . | . | . | . | . | .
C[C@H](CO)N1C[C@H](C)[C@@H](CN(C)S(=O)(=O)c2ccc(Cl)cc2)Oc2ccc(NS(=O)(=O)c3ccccc3)cc2CC1=O | 0% | ? | ? | ? | 4.5µM* | 3% | ? | -11% | ? | 40%
